Screening data deposited in PubChem BioAssay by several laboratories.
Rows were chosen to be rich in hits. Some 2.8% of all compounds tested hit in one or more screens of this group.
p47phox inh: p47phox (human) inhibition; 0.53% of 220,000 active; inhibition, % at 24.7 µM; P14598; p47phox/p22phox peptide binding, fluorescence polarization, 2 h; AID 1274;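 active = inhibition above about 30%, limit read from the data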;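 also: 0% = p47phox with labelled peptide and 100% = labelled peptide alone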
HSV augment: increases HSV replication in cells; HSV replication augmentation in cells, fold increase; maximum fold increase; 0.005% of 220,000 active; AID 1956; in the data active = maximum fold increase above about 1.5; tested in PC3 cells
Furin inh: blocks human furin protease activity. P09958. purified furin, fluorogenic substrate cleavage. inhibition, % at 20 µM or 30 µM. 0.061% of 220,000 active; in the data active = inhibition above about 25%
Target sequence (P09958 108-714 limits assumed): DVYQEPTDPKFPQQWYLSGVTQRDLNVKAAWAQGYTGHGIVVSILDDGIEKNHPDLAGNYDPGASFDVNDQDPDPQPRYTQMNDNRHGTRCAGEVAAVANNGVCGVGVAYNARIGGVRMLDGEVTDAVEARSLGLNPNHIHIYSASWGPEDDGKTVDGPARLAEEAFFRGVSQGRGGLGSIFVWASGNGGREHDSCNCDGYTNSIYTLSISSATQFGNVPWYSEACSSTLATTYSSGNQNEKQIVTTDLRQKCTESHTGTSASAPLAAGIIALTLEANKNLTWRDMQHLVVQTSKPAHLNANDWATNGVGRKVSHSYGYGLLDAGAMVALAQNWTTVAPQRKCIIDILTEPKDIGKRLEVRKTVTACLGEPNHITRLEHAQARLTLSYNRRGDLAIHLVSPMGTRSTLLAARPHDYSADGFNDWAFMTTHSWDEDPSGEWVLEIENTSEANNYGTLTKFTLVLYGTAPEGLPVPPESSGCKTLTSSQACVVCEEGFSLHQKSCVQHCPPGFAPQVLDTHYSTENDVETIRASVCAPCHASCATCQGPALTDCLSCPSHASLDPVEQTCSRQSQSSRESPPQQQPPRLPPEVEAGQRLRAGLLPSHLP
Wee1 stabilizer: human Wee1 degradation inhibition, primary screen | HeLa Luc-Wee1K328M stability, luciferase luminescence; 100% = proteasome inhibitor MG132 effect | reporter increase, % at 5 µM | 1.2% of 220,000 active;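 active = activation above the mean of all tested compounds plus 3 SD, set per screening run, cut at about 8.8% in these data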;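 also: cells exposed to compound for 20 h before luminescence read; 0% = DMSO alone and 100% = MG132 at 30 µM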
EP2 antag: inhibitors of human EP2 prostaglandin E2 receptor; C6 glioma cells expressing human EP2, cAMP TR-FRET; cells stimulated with saturating PGE2; inhibition, % at 25 µM; 0.52% of 260,000 active; P43116;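 active = percent inhibition above 40 after rounding to a whole number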;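 also: rat C6 glioma host cells with rolipram phosphodiesterase inhibitor present; the protocol text gives 20 µM as final concentration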
EP2 mod: modulates human prostaglandin E2 receptor EP2 signaling; P43116; EP2-expressing cells, cAMP HTRF FRET, PGE2 co-stimulation; induction, % at 25 µM; 0.83% of 260,000 active; AID 940;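 active = compounds whose cAMP rise, as percent of the full-agonist control response, exceeds 60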;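 also: rat C6 glioma line stably carrying human EP2 under a CMV promoter; the protocol text gives 20 µM as final concentration; 100% = response of wells given 1 µM PGE2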
An asterisk follows results filed as active.

How did S=C(NCCN1CCOCC1)NC1CCCCC1 do in these assays?
p47phox inh: -3; HSV augment: inactive; Furin inh: -17; Wee1 stabilizer: 1; EP2 antag: 12; EP2 mod: 26

How did Cc1cc2c(cc1NCc1cc3c(C)nn(-c4ccccc4)c3[nH]c1=O)OCCO2 do in these assays?
EP2 antag: 16; EP2 mod: -24

How did COc1ccc(-c2cc(-c3nnc(-c4ccncc4)o3)c3ccccc3n2)cc1 do in these assays?
p47phox inh: -6; HSV augment: inactive; Furin inh: -8; Wee1 stabilizer: 0; EP2 antag: 14; EP2 mod: 19

How did O=C(NNc1cccc(Cl)n1)c1cccnc1Cl do in these assays?
p47phox inh: 2; HSV augment: inactive; Furin inh: -22; Wee1 stabilizer: 2; EP2 antag: -2; EP2 mod: -22

How did O=c1[nH]c2ccc(S(=O)(=O)Nc3ccccc3)cc2o1 do in these assays?
EP2 antag: 9; EP2 mod: -3

Results for Cc1sc(NC(=O)c2ccccc2)c(C(=O)c2ccccc2)c1C ?
p47phox inh: -7; HSV augment: inactive; Furin inh: -12; Wee1 stabilizer: 1; EP2 antag: 11; EP2 mod: 65*

Results for CN(C)c1ccc(C(=O)N2CCCC2c2nc(-c3ccncc3)n[nH]2)cc1 (centres undefined) ?
EP2 antag: 14; EP2 mod: -19

Results for COC(=O)c1ccc(CCc2cc(O)ccc2O)cc1 ?
EP2 antag: 47*; EP2 mod: -5

How did O=C1C(=Cc2cccn2-c2ccc(O)cc2)C(=O)c2ccccc21 do in these assays?
p47phox inh: 27; Furin inh: -4; Wee1 stabilizer: 2; EP2 mod: 3

What do the screens show for `CCOC(=O)c1c(Nc2ccccc2)sc(/C=C2\C=Nc3ccccc32)c1O`?
p47phox inh: -19; HSV augment: inactive; Furin inh: 3; Wee1 stabilizer: -2; EP2 antag: 8; EP2 mod: -8

Results for C[N+]1(CCC(=O)c2ccco2)CC2CCC(CC2)C1 (centres undefined) ?
EP2 antag: 45*; EP2 mod: 15

How did COc1ccccc1Cc1nnc(NC(=O)c2cc(C3CCCCC3)no2)s1 do in these assays?
EP2 antag: 12; EP2 mod: -47

What do the screens show for `COC(=O)c1c(NC(=O)c2ccccc2)sc(C(=O)Nc2ccccc2OC)c1C`?
EP2 antag: 25; EP2 mod: 24

How did CCOC(=O)C1=C(Cc2ccc(F)cc2)C(=O)c2ccccc2C1=O do in these assays?
p47phox inh: 1; Furin inh: -7; Wee1 stabilizer: -2; EP2 antag: 18; EP2 mod: -14

Results for CN1C(CC(=O)Nc2ccc(Cl)cc2Cl)c2ccccc2CC1(C)C (centres undefined) ?
p47phox inh: -21; HSV augment: inactive; Furin inh: -16; Wee1 stabilizer: -2; EP2 antag: 8; EP2 mod: 61*

Results for CCC(=O)Nc1nn(C)c2nc3c(C)cccc3cc12 ?
p47phox inh: 0; HSV augment: inactive; Furin inh: -32; Wee1 stabilizer: -2; EP2 antag: 12; EP2 mod: -9

Results for COC(=O)c1cc2c(-c3ccccc3)cc3ccccn3c-2c1C(=O)OC ?
p47phox inh: 53*; HSV augment: inactive; Furin inh: -4; Wee1 stabilizer: 0; EP2 antag: 16; EP2 mod: 7

What do the screens show for `O=C(Cc1ccccc1)N/N=C/c1ccc2c(c1)OCO2`?
p47phox inh: -11; HSV augment: inactive; Furin inh: -31; Wee1 stabilizer: -1; EP2 antag: 5; EP2 mod: -58

Results for C/C(N)=C(/C#N)C(=O)COC(=O)c1ccccc1Cc1ccccc1 ?
p47phox inh: -9; HSV augment: inactive; Furin inh: -16; Wee1 stabilizer: 0; EP2 antag: 8; EP2 mod: 63*

What do the screens show for `Cc1ccc(C)c(-c2csc(N)c2C(=O)OC(C)C)c1`?
p47phox inh: -4; HSV augment: inactive; Furin inh: -10; Wee1 stabilizer: -1; EP2 antag: 16; EP2 mod: 63*

How did CC(C)n1c2ccccc2c2cc([N+](=O)[O-])ccc21 do in these assays?
p47phox inh: -21; HSV augment: inactive; Furin inh: -17; Wee1 stabilizer: -1; EP2 antag: 8; EP2 mod: 65*

How did CCc1ccccc1N(C)S(=O)(=O)c1ccc2[nH]cc(C(=O)O)c(=O)c2c1 do in these assays?
p47phox inh: -1; HSV augment: inactive; Furin inh: -18; Wee1 stabilizer: 9.5*; EP2 antag: 3; EP2 mod: 26

Results for Cc1ccc(C(=O)Nc2nc(C)c(C(=O)Nc3cccnc3)s2)cc1 ?
EP2 antag: 11; EP2 mod: -13

How did COc1cc(CCC(=O)Nc2cc(Cl)ccc2N2CCN(C)CC2)cc(OC)c1OC do in these assays?
p47phox inh: -11; HSV augment: inactive; Furin inh: -16; Wee1 stabilizer: 9.2*; EP2 antag: 3; EP2 mod: -5

What do the screens show for `O=C(OCC(=O)N1CCN(C(=O)c2ccco2)CC1)c1cc(-c2ccc(Cl)c(Cl)c2Cl)nc2ccccc12`?
p47phox inh: 37*; HSV augment: inactive; Furin inh: -19; Wee1 stabilizer: 3; EP2 antag: 8; EP2 mod: 21

How did CCc1nnc(NS(=O)(=O)c2ccc(NC(=S)NC(=O)c3ccc(Br)cc3)cc2)s1 do in these assays?
p47phox inh: -43; HSV augment: inactive; Furin inh: -11; Wee1 stabilizer: -2; EP2 antag: 59*; EP2 mod: -79

What do the screens show for `COc1ccc(Cl)cc1C(=O)Nc1cccc(-c2ccc3nncn3n2)c1`?
p47phox inh: 33*; HSV augment: inactive; Furin inh: -21; Wee1 stabilizer: -2; EP2 antag: 2; EP2 mod: 1

What do the screens show for `CCN(C(=O)c1ccccc1F)c1nc(-c2cc(OC)ccc2OC)cs1`?
EP2 antag: 1; EP2 mod: 35

How did O=c1cc(-c2ccccc2Cl)oc2c(NS(=O)(=O)c3cc(Cl)cc(Cl)c3O)ccc(O)c12 do in these assays?
p47phox inh: -50; HSV augment: inactive; Furin inh: -6; Wee1 stabilizer: -2; EP2 antag: 45*; EP2 mod: 8

How did O=C(CSc1nnc(SCc2ccccc2)s1)N/N=C/c1c[nH]c2ccccc12 do in these assays?
p47phox inh: 42*; HSV augment: inactive; Furin inh: -14; Wee1 stabilizer: 0; EP2 antag: 7; EP2 mod: -59
